Compound activity (PubChem BioAssay)
HepG2 tox – kills HepG2 cells in TGF-b inhibitor counter-screen. HepG2 CAGA-GFP viability, ATP luminescence, 18 h. Potency, µM (highest dose often 46.1 µM), hits mostly cytotoxic. 410,000 compounds, 0.76% hits. AID 588856
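CellTiter-Glo luminescence gave cytotoxicity after 18 hours at 37 degrees C. The cells were HepG2 CAGA-GFP in 1% FBS DMEM, stimulated with 500 pg/mL TGF-beta after compound addition. %Activity was normalised to no-cell wells (complete cell-killing) and DMSO (no toxicity), and curves were fitted and classified.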
TGFb inhibitor – inhibitors of TGF-b signaling; HepG2 CAGA-GFP TGF-b/SMAD3 reporter, GFP fluorescence, 18 h; TGF-beta stimulated, 500 pg/mL final; Potency, µM (doses to about 46.1 µM), most hits filed as inhibitors; 410,000 compounds, 1.2% hits; AID 588855; further: nearly all actives have a fitted effect of over 65% in size
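HEPG2 CAGA-GFP, 1000 cells/well; 2 h settle, 37 C; cpd via pin tool; TGF-b 500 pg/mL final; 18 h, 37 C; GFP imaging ex488/em500-530; %Activity normalised to -TGF-b and +DMSO controls; CRC fit, curve class.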
D3 antag – D3 dopamine receptor (human) antagonism; D3R cells, DiscoveRx beta-arrestin luminescence, antagonist mode; active compounds read low; max response, negative = inhibition, %; 360,000 compounds, 2.5% hits; AID 652054; in the data active means max response below about -50%; inconclusive means no clear call, values can overlap the other calls
Target sequence (P35462 whole entry, looked up): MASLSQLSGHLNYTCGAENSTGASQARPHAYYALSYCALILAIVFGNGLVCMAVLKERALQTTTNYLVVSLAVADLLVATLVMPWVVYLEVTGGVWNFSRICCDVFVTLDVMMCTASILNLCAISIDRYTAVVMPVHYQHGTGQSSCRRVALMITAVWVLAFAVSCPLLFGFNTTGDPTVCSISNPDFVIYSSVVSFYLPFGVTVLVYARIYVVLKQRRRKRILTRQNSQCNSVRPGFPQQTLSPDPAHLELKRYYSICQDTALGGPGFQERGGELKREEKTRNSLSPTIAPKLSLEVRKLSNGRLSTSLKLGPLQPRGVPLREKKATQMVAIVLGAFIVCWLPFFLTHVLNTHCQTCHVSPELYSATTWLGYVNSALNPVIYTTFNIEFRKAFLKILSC
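Cells plated overnight at 1500 cells/well, then exposed to library compounds with dopamine controls for 90 minutes at 37 degrees C. DiscoveRx reagent added for 30–60 minutes at room temperature; luminescence read, quantitative HTS format.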
ATXN2 expr inh – inhibitors of ATXN2 expression | Potency, µM (top dose mostly 57 µM), usual class: inhibitors | 360,000 compounds, 0.72% hits | HEK-293 ATXN2-luciferase reporter, luminescence, 24 h | AID 1745845; further: nearly all actives have a fitted effect of over 55% in size
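ATXN2-luciferase reporter cells (luciferase flanked by upstream and downstream ATXN2 gene portions) were treated 24 h at 37 °C with compounds at up to 57 uM. SteadyGlo luminescence gave expression; GF-AFC fluorescence gave viability.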
DRD3 agonist – D3 dopamine receptor (human) agonism | AID 652048 | D3R DiscoveRx beta-arrestin cells, luminescence, 90 min | P35462 | max activation, % | 410,000 compounds, 0.58% hits; in the data active means max activation above about 30%
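Agonist mode: compounds and dopamine controls were applied to plated cells for 90 min at 37 degrees C after an overnight attachment at 1500 cells/well. Luminescent read-out followed 30 - 60 minutes at room temperature with DiscoveRx detection reagent.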
S2 tox – viability counter-screen for ATXN expression inhibitors; S2 cells (HEK-293 line with an ATXN2-luciferase reporter) viability, CellTiter-Fluor protease fluorescence, 24 h; 400,000 compounds, 0.49% hits; Potency, µM (series often up to 56.7 µM), actives largely listed as cytotoxic; AID 651635; further: nearly all actives have a fitted effect of over 40% in size
Each line names hits and unclear results; the compound was inactive in the other large screens. A selection: hits, their analogues and other compounds. The true share with any hit is near 4.8%. Unless noted, the call rests on the fitted dose curve; in most records, active means well fitted curve in the direction sought with a large enough effect; inconclusive means small, poorly fitted or top-dose-only effect, or another doubt; inactive means no such curve, though single readings can be large; an effect the other way counts as inactive or inconclusive.

COC(=O)c1cccc(C(=O)Nc2ccc(F)cc2)n1	D3 antag -62.1
Cc1cc(NC(=O)c2cnc3c(-c4ccccc4)c(C)nn3c2C)ccc1Br	DRD3 agonist 34.0 (no result: D3 antag, ATXN2 expr inh, S2 tox)
Cc1cccc(NC(=O)CSc2nc(C)c(CC(=O)c3ccc(Br)cc3)c(C)c2C#N)c1C	TGFb inhibitor inconclusive, D3 antag -53.4, ATXN2 expr inh inconclusive, S2 tox inconclusive
COC(=O)[C@]1(Cc2ccccc2)N[C@H](CN(C)C(C)=O)[C@@H]2C(=O)N(Cc3ccccc3)C(=O)[C@@H]21	D3 antag -53
COc1ccc(NC(=O)Cn2c(=O)n(-c3cccc(C)c3)c(=O)c3c2c2cc(C)ccc2n3C)cc1Cl	none (no result: D3 antag)
Cc1ccccc1C(=O)NCCN1CCC(n2c(=O)[nH]c3ccccc32)CC1	D3 antag -109.4 (no result: HepG2 tox, TGFb inhibitor)
CC(C)C[C@@H](CN1CCC[C@@H]1CN1C(=O)C(=O)NC[C@@H]1Cc1ccccc1)N1C[C@H](Cc2ccccc2)N(CC2CCCCC2)C(=O)C1=O	ATXN2 expr inh inconclusive, S2 tox 22.4µM (no result: HepG2 tox, TGFb inhibitor)
N#Cc1nc(-c2ccc(OCc3ccccc3)cc2)oc1N1CCOCC1	DRD3 agonist 31
Cn1nc(C(C)(C)C)cc1NC(=O)Nc1cc(Cl)cc(Cl)c1	HepG2 tox 16µM, TGFb inhibitor inconclusive
CCOC(=O)c1ccc(NC(=O)CN2C(=O)c3cccnc3Sc3ccccc32)cc1	none (no result: D3 antag)
CCOc1ccc(Nc2nc(Cc3nnc(SCC(=O)NC4CCCCC4)n3C)cs2)cc1	none
O=S(=O)(Nc1ccccc1)c1ccc(NS(=O)(=O)c2c(F)cccc2F)cc1	DRD3 agonist 41
O=C(CN1CCOCC1)Nc1ncc(Cc2ccccc2Cl)s1	S2 tox inconclusive
COC(=O)c1sc(-c2ccccc2)cc1NC(=O)Nc1ccc(F)cc1	TGFb inhibitor inconclusive (no result: D3 antag, ATXN2 expr inh, S2 tox)
CCn1ccnc1CN(C)Cc1cn(-c2cccc(C)c2)nc1-c1cccc(F)c1	TGFb inhibitor inconclusive, S2 tox 25.1µM (no result: ATXN2 expr inh)
CCN(CC)CCNc1cccc2sc3ccccc3c(=O)c12	none (no result: ATXN2 expr inh)
C(#Cc1ccccc1)C[N+]1(CC#Cc2ccccc2)CCCCC1	S2 tox inconclusive
CCSc1ncc(Cl)c(C(=O)Nc2ccccc2)n1	none
Cc1cccc2c(N3CCCC3)nc(CNS(=O)(=O)c3ccccc3Cl)nc12	none (no result: HepG2 tox, TGFb inhibitor, D3 antag, ATXN2 expr inh, DRD3 agonist)
O=[N+]([O-])c1ccc(/C=C/c2ccnc3ccccc23)c([N+](=O)[O-])c1	none (no result: D3 antag, ATXN2 expr inh, DRD3 agonist, S2 tox)
COC(=O)C1=C(C)N(Cc2ccccc2)C(=NCc2ccccc2)N[C@H]1c1ccccc1	HepG2 tox 14µM, TGFb inhibitor inconclusive, ATXN2 expr inh inconclusive, S2 tox inconclusive
CN1CCN(C(=O)Nc2cccc(Cl)c2)c2cccnc21	TGFb inhibitor 16µM (no result: D3 antag)
COC(=O)c1ccc2nc(-c3ccc4c(c3)OCO4)cn2c1	TGFb inhibitor inconclusive, ATXN2 expr inh inconclusive
Cc1ccccc1/C=N/Nc1ccnc2cc(Cl)ccc12	TGFb inhibitor 10µM, ATXN2 expr inh 22µM (no result: S2 tox)
O=C1C(=O)c2ncccc2-c2cccnc21	none (no result: HepG2 tox, TGFb inhibitor, D3 antag, ATXN2 expr inh, S2 tox)
CCCC(=O)NC(=S)c1c(C)n(C)n(-c2ccccc2)c1=O	DRD3 agonist 38
CN(C)c1ccc(N=Nc2ccc(S(=O)(=O)O)cc2)cc1	none (no result: D3 antag, ATXN2 expr inh, DRD3 agonist, S2 tox)
O=C(/C=C/c1cccc([N+](=O)[O-])c1)n1cnc2ccccc21	TGFb inhibitor inconclusive, D3 antag -104, ATXN2 expr inh inconclusive (no result: S2 tox)
CCCCCn1c(=N)c(S(=O)(=O)c2ccccc2)cc2c(=O)n3cccc(C)c3nc21	S2 tox inconclusive (no result: D3 antag)
O=[N+]([O-])c1ccc2n[nH]nc2c1	D3 antag -70.2
CCOc1cc2[nH]c(=S)n(CCN3CCC(C)CC3)c(=O)c2cc1OCC	none (no result: ATXN2 expr inh, S2 tox)
Cc1nnc(N2CCCC(C(=O)NCc3ccc(OC(C)C)cc3)C2)c2nn(-c3ccccc3)c(C)c12 (stereo not given)	ATXN2 expr inh inconclusive, S2 tox 16µM
COc1cc(CNCCO)cc(Cl)c1OCc1ccc(Cl)cc1Cl	TGFb inhibitor 22µM, ATXN2 expr inh 16µM, S2 tox 35µM
COc1cc(/C=C(/C#N)c2nc(-c3cc4ccccc4oc3=O)cs2)ccc1O	none (no result: D3 antag)
CN1CCC(CNc2ccc3ncc(-c4cccc(OC(F)(F)F)c4)n3n2)CC1	ATXN2 expr inh 24µM (no result: HepG2 tox, TGFb inhibitor, D3 antag, DRD3 agonist, S2 tox)
COc1cc(C2c3cc4c(cc3OC(NNC(N)=O)C2C)OCO4)cc(OC)c1OC (stereo not given)	TGFb inhibitor inconclusive
CC1CCCCN1C(=O)CN1CCC(c2nc3ccc(Cl)cc3[nH]2)CC1 (stereo not given)	S2 tox inconclusive (no result: ATXN2 expr inh)
Cc1ccccc1NC(=S)N(CCCN1CCC(C)CC1)Cc1ccco1	D3 antag inconclusive
CCn1c(C(=O)N2CCCC(C(=O)NCCCc3ccccc3)C2)cc2sccc21 (stereo not given)	none
CSc1nc(=O)n(CCC#N)nc1SC	D3 antag -65, ATXN2 expr inh inconclusive, S2 tox inconclusive
CC(C)(C)n1ncc2c(=O)n(Cc3cccc(C(F)(F)F)c3)cnc21	TGFb inhibitor inconclusive (no result: D3 antag, ATXN2 expr inh, DRD3 agonist, S2 tox)
Cc1ccc(F)c([C@H]2C3C=CCC(c4ccccc4)C3C(=O)N2Cc2ccccc2)c1 (stereo not given in full)	TGFb inhibitor 18µM, S2 tox inconclusive
COc1cc(N)ccc1Nc1c2ccccc2nc2ccccc12	TGFb inhibitor inconclusive, D3 antag inconclusive, ATXN2 expr inh inconclusive (no result: S2 tox)
